Data from PubChem BioAssay (NCATS).
Records with an inconclusive call do not appear. The source made the active and inactive calls. Calls follow the shape of the dose curve; as a rule, active = well fitted curve in the direction sought with a large enough effect; inconclusive = small, poorly fitted or top-dose-only effect, or another doubt; inactive = no such curve, though single readings can be large or run the other way.

Experiment: qHTS for Inhibitors of Ubiquitin-specific Protease USP2a Using CHOP2 as the Reporter: K633 Counterscreen (AID 652168)
Details: No-enzyme DiUb K48 IQF substrate fluorescence interference, kinetic; series mostly up to 57.5 µM
Text: Homeostasis of cellular proteins is maintained through a combination of synthesis and degradation. The pathway that accounts for the majority of protein degradation is the ubiquitin-proteasomal pathway. Ubiquitin (Ub) is highly conserved in all cells and the generation of a multi-Ub chain typically targets proteins for degradation by the proteasome. However, ubiquitination is highly reversible and dynamic. Deubiquitination, the reverse process, is catalyzed through the action of enzymes referred to as isopeptidases or deubiquitinating enzymes (DUBs). This group of enzymes is collectively responsible for maintaining adequate pools of free ubiquitin and regulating the ubiquitination status of cellular proteins. The class of DUBs referred to as the ubiquitin-specific proteases (USP) family functions endoproteolytically to cleave Ub chains from a wide range of protein substrates. USP2a deubiquitinates fatty acid synthase (FASN) which has recently been identified as an emerging oncology target. To identify inhibitors of USP2a a cell-free qHTS assay was employed. To determine whether the compounds interacted with the detection system alone, the effect of compounds on the substrate of assay 2.1.3 over time was determined in a 1536-well assay. A compound that modulates the fluorescence over time would be indicative of interference with the detection system. The buffer consisted of 20 mM Tris pH 8, 2 mM beta-mercaptoethanol and 0.05% Chaps, and the assay was run in black solid-bottom Greiner plates. NIH Molecular Libraries Probe Centers Network [MLPCN] NIH Chemical Genomics Center [NCGC] MLSCN Grant: MH079852 PI Name: Benjamin Nicholson, Progenra Inc, Malvern, PA
3 uL of no enzyme in assay buffer was dispensed into a 1536-well plate and then compounds were added through pinning. 1 uL of 100 nM DiUb K48-4IQF subtsrate was added before fluoresence on the ViewLux in kinetic moder (Ex 525/Em 598).

SMILES	outcome
O=C1CC(c2ccccc2)Cc2[nH]c(=O)c(-c3nc(-c4ccc(F)cc4)cs3)cc21 (stereo not given)	inactive
Cc1ccc(NC(=O)c2ccncc2NS(=O)(=O)c2ccc(C)cc2)cc1	inactive
Cc1ccc(S(=O)(=O)Nc2ccccc2C(=O)Nc2nc(-c3ccccc3)c(Br)s2)cc1	inactive
O=C(Nc1ccc([S+](=O)([O-])Nc2nccs2)cc1)c1ccn[nH]1	inactive
COc1ccc(NC(=O)c2cc(-c3ccc(C)c(C)c3)nc3ccccc23)cc1	inactive
COc1ccc(NS(=O)(=O)c2ccc(C)cc2)c(C(=O)Nc2nc(-c3ccccc3)cs2)c1	inactive
Cc1ccc(-c2cc(C(=O)NCC[S+](=O)([O-])O)c3ccccc3n2)cc1C	inactive
O=C(Nc1nc(-c2ccccc2)cs1)c1ccncc1NS(=O)(=O)c1cccnc1	inactive
Cc1ccc(S(=O)(=O)Nc2cnccc2C(=O)Nc2ccncc2)cc1	inactive
COC(=O)c1ccc(NC(=O)c2cc(-c3ccc(C)c(C)c3)nc3ccccc23)cc1	inactive
CCS(=O)(=O)N1CCC(C(=O)Nc2ccc(S(=O)(=O)Nc3nccs3)cc2)CC1	inactive
N#Cc1cccc(S(=O)(=O)Nc2cnccc2C(=O)Nc2nc(-c3ccccc3)cs2)c1	inactive
O=C(Nc1ccc(S(=O)(=O)Nc2nc(-c3ccccc3)cs2)cc1)c1ccc2ccccc2c1	inactive
Cc1ccc(-c2cc(C(=O)Nc3ccc(C(=O)O)cc3)c3ccccc3n2)cc1C	inactive
O=c1[nH]c(CN2CCOCC2)nc2sc3c(c12)CCC3	inactive
Cc1ccc(-c2cc(C(=O)Nc3ccccn3)c3ccccc3n2)cc1C	inactive
Cc1ccc(S(=O)(=O)Nc2cnccc2C(=O)Nc2ccc(-n3cncn3)cc2)cc1	inactive
Cc1ccc(S(=O)(=O)n2cc(C(=O)Nc3ccc(-c4ccccc4)cc3)c3ccccc32)cc1	inactive
Cc1ccc(S(=O)(=O)Nc2cc(Br)ccc2C(=O)Nc2nc(-c3ccccc3)cs2)cc1	inactive
O=C(O)c1cccc(S(=O)(=O)Nc2nccs2)c1	inactive

SMILES	outcome
Cc1ccc(S(=O)(=O)Nc2cc3c(cc2C(=O)Nc2nc(-c4ccccc4)cs2)OCO3)cc1	inactive
CC(C)C1CCC(C(=O)Nc2ccc(S(=O)(=O)Nc3nccs3)cc2)CC1 (stereo not given)	inactive
Cc1ccc(S(=O)(=O)Nc2cc(C(F)(F)F)ccc2C(=O)Nc2nc(-c3ccccc3)cs2)cc1	inactive
Cc1noc(C)c1S(=O)(=O)Nc1cnccc1C(=O)Nc1nc(-c2ccccc2)cs1	inactive
O=c1[nH]c(CN2CCOCC2)nc2sc3c(c12)CCCC3	inactive
Cc1ccc(S(=O)(=O)Nc2ccc(Cl)cc2C(=O)Nc2nc(-c3ccccc3)cs2)cc1	inactive
O=C(Nc1nc(-c2ccccc2)cs1)c1ccncc1NS(=O)(=O)c1ccc(N2CCCC2=O)cc1	inactive
O=C(Nc1ccc(S(=O)(=O)Nc2nccs2)cc1)c1ccncc1	inactive
O=C(Nc1ccc(S(=O)(=O)Nc2nccs2)cc1)C1CC(OCc2ccccc2)C1 (stereo not given)	inactive
Cc1ccc(S(=O)(=O)Nc2ccccc2C(=O)Nc2nccs2)cc1	inactive
Cc1ccc(-c2cc(C(=O)Nc3ccc(-c4nn[nH]n4)cc3)c3ccccc3n2)cc1C	inactive
Cc1ccc(S(=O)(=O)Nc2cc(F)ccc2C(=O)Nc2nc(-c3ccccc3)cs2)cc1	inactive
O=S(=O)(Nc1ccc(S(=O)(=O)Nc2nccs2)cc1)c1ccc2ccccc2c1	inactive
O=C(Nc1ccc(S(=O)(=O)Nc2nccs2)cc1)c1cccnc1	inactive
O=C(Nc1ccc(S(=O)(=O)Nc2nccs2)cc1)C1CCC2(CC1)CC2	inactive
Cc1ccc(S(=O)(=O)Nc2cnccc2C(=O)Nc2ccc(S(=O)(=O)Nc3nccs3)cc2)cc1	inactive
Cc1ccc(S(=O)(=O)NCC(=O)Nc2nc(-c3ccccc3)cs2)cc1	inactive
O=C(Nc1ccc([S+](=O)([O-])Nc2nccs2)cc1)C1CCNCC1	inactive
Cc1ccc(-c2cc(C(=O)Nc3ccccc3)c3ccccc3n2)cc1C	inactive
CC1(C)CC(C(=O)Nc2ccc([S+](=O)([O-])Nc3nccs3)cc2)C1	inactive
